{"source": "PubChem BioAssay AID1347131", "about": "(National Center for Advancing Translational Sciences (NCATS), 2019)", "note": "Screen size: about 410,000 compounds; about 2,000 (0.49%) were called active. Inconclusive results (about 8%) are left out. The sample holds actives, similar compounds and a random draw of the others, so the mix is not that of the screen. Unmarked numbers belong to inactive results. Calls follow the shape of the full dose curve; tested in HEK293 reporter line. Potency is read from the fitted curve at half-maximal effect."}
{"assay": "qHTS Assay for Foot and Mouth Disease Virus Antivirals: Primary Screen against the MLPCN compound library; also: nearly all actives have a fitted effect of over 55% in size", "details": "FMDV antiviral cell-based qHTS; series mostly up to 57.9 µM; activity, negative = inhibition: at the top concentration", "units": {"activity, negative = inhibition": "%"}}
{"smiles": "Cc1oc(-c2nc3ccccc3n2C)cc1C(=O)c1ccccc1", "Potency": "17.8 µM (active)"}
{"smiles": "CC(C)c1ccc(NC(=O)c2cc(S(=O)(=O)N(C)C3CCCCC3)ccc2F)cc1", "activity, negative = inhibition": -32.3}
{"smiles": "COc1ccc(/C=N/NC(=O)c2nonc2C)cc1", "Potency": "11.2 µM (active)"}
{"smiles": "Cc1cc2nc(N3C(=O)CNC3=S)sc2cc1C", "Potency": "20 µM (active)"}
{"smiles": "Cc1ccc(OC(=O)Cn2c(C(F)(F)F)nc3ccccc32)cc1", "activity, negative = inhibition": -35.8}
{"smiles": "Cc1cccc(NC(=O)CSc2nnc(NC(=O)CN3CCOCC3)s2)c1", "activity, negative = inhibition": -34.9}
{"smiles": "CC1(C)NC(=O)N(CCCCOc2ccc3c(c2)CCC3)C1=O", "activity, negative = inhibition": -30.3}
{"smiles": "CCc1cc(=O)[nH]c(SCc2nc(-c3ccc(C(F)(F)F)cc3)no2)n1", "activity, negative = inhibition": -32.9}
{"smiles": "Cc1cc(C)cc(NC(=O)c2ccc3c(c2)nnn3C2CCCC2)c1", "activity, negative = inhibition": -30}
{"smiles": "COc1ccccc1N1CCN(Cc2cc(=O)oc3cc(C)ccc23)CC1", "activity, negative = inhibition": -37.9}
{"smiles": "CC(C)C1NC(=S)N(C2CCCCC2)C1=O", "note": "(centres undefined)", "activity, negative = inhibition": -26.9}
{"smiles": "Nc1cc(C(=O)OCC(=O)NCCNC(=O)COC(=O)c2ccc(Cl)c(N)c2)ccc1Cl", "activity, negative = inhibition": -32.3}
{"smiles": "COc1ccc(-c2ccc3c(c2)CN(C(=O)C(C)(C)C)Cc2cnnn2-3)cc1", "activity, negative = inhibition": -30.7}
{"smiles": "COc1cccc(-c2sc3ccc(OC)cc3c2-c2ccc(OCCN3CCCC3)cc2)c1", "activity, negative = inhibition": -31.7}
{"smiles": "Cn1c(SCC(=O)NCC2CCCO2)nnc1-c1c[nH]c2ccccc12", "note": "(centres undefined)", "activity, negative = inhibition": -16}
{"smiles": "COc1cc(OC)cc(C(=O)Nc2ccc3c(c2)CCCN3C(=O)c2cccs2)c1", "activity, negative = inhibition": -30.8}
{"smiles": "COc1ccc(NC(=O)Nc2c(O)ccc3ccccc23)cc1", "activity, negative = inhibition": 132}
{"smiles": "Cc1cccc(OCCCCn2nnc3sc4c(c3c2=O)CCC(C)C4)c1", "note": "(centres undefined)", "activity, negative = inhibition": -31.6}
{"smiles": "COc1cccc(/C=N/NC(=O)CSc2nnc(C)n2-c2ccccc2)c1OC", "activity, negative = inhibition": -35.1}
{"smiles": "COC(=O)C1=C(c2ccc(-c3ccccc3)c(F)c2)C[C@@H]2CC[C@H]1N2C(=O)NC1CCCCC1", "activity, negative = inhibition": -39.4}
{"smiles": "COc1ccc(NC(=O)c2cc(-c3ccccn3)nc3ccccc23)cc1S(=O)(=O)N(C)C", "activity, negative = inhibition": -35.2}
{"smiles": "CC(Sc1nc(C(F)(F)F)nc2ccccc12)C(=O)NC1CCCC1", "note": "(centres undefined)", "activity, negative = inhibition": -27.5}
{"smiles": "COC(=O)c1ccc(-c2nc3ccccc3[nH]2)cc1", "Potency": "15.8 µM (active)"}
{"smiles": "Cc1ccc(-n2ncc3c(N4CCCCCC4)ncnc32)cc1", "activity, negative = inhibition": -98.4}
{"smiles": "O=P(c1ccccc1)(c1ccccc1)c1nc(-c2ccccc2)oc1NCc1ccccc1", "activity, negative = inhibition": -30.8}
{"smiles": "CN(CCOc1ccc(Cl)cc1)CC(=O)Nc1ccc(OC(F)(F)F)cc1", "activity, negative = inhibition": -33.4}
{"smiles": "CC(C(=O)Nc1cccc(C#N)c1)n1nc(-c2ccccc2)c2c(c1=O)CCCC2", "note": "(centres undefined)", "activity, negative = inhibition": -30.7}
{"smiles": "Cc1ccc2nc(/C(C#N)=C/c3ccc(-c4cccc(Cl)c4)o3)[nH]c2c1", "activity, negative = inhibition": -32.1}
{"smiles": "N#Cc1ccccc1Sc1ccccc1C(=O)OCC(=O)NC12CC3CC(CC(C3)C1)C2", "activity, negative = inhibition": -33.5}
{"smiles": "COc1cc(OC)cc(C(=O)Nc2nnc(SCC(=O)NCc3ccco3)s2)c1", "activity, negative = inhibition": -86.1}
{"smiles": "O=C(Nc1ccc(N2CCOCC2)cc1)c1cnccn1", "Potency": "12.6 µM (active)"}
{"smiles": "CCOc1cc(-c2c(C#N)c(=O)[nH]c3c2c(C)nn3-c2ccc(F)cc2)ccc1O", "activity, negative = inhibition": -34.3}
{"smiles": "CN(c1ccccc1)S(=O)(=O)c1cccc(C(=O)Nc2cccc(C(=O)NC3CC3)c2)c1", "activity, negative = inhibition": -47.3}
{"smiles": "C=CC[C@@H](CC(=O)OC(C)(C)C)C(=O)OC[C@@H]1CCCN1C(=O)[C@@H](CC=C)CC(=O)N[C@@H](CO)Cc1ccccc1", "activity, negative = inhibition": -31}
{"smiles": "CC1CN(S(=O)(=O)c2ccc(C(=O)Nc3ccccc3F)cc2)CC(C)O1", "note": "(centres undefined)", "activity, negative = inhibition": -34.4}
{"smiles": "COc1ccc(C(C)=O)cc1COC(=O)CNC(=O)c1ccccc1F", "activity, negative = inhibition": -36.6}
{"smiles": "Cc1ccccc1N1CCN(C2CCCN(C(=O)CCC3(C)CC3)C2)CC1", "note": "(centres undefined)", "activity, negative = inhibition": -31.3}
{"smiles": "COc1ccc2oc(C(=O)Nc3nc4ccc(S(C)(=O)=O)cc4s3)c(C)c2c1", "activity, negative = inhibition": -31.4}
{"smiles": "CN(C)c1ccc(N=Nc2ccc3ncccc3c2)cc1", "Potency": "20 µM (active)"}
{"smiles": "O=C1CCCN2N=C(SCC(=O)Nc3ccc(OC(F)(F)F)cc3)SC2=N1", "activity, negative = inhibition": -31}
{"smiles": "Cc1cccc(C(=O)n2c(=S)nc3cc(C)ccn32)c1", "Potency": "11.2 µM (active)"}
{"smiles": "O=C(Nc1ccccc1)N1CCCN(c2ccc(C(F)(F)F)cn2)CC1", "activity, negative = inhibition": -41}
{"smiles": "Nc1nonc1C(=O)NCCNCc1ccc(Cl)c(Cl)c1", "activity, negative = inhibition": -37}
{"smiles": "COc1ccc(CC(=O)N(Cc2ccccc2)c2ccc(C)cc2)cc1OC", "activity, negative = inhibition": -32.2}
{"smiles": "O=C(CCCc1nc(-c2ccc(Cl)cc2)no1)NC1CCCC1", "activity, negative = inhibition": -49.9}
{"smiles": "C=CC[C@@H](Cc1ccc(F)cc1)C(=O)OC[C@H]1CCCN1C(=O)[C@@H](CC=C)CC(=O)N(CCO)Cc1ccccc1", "activity, negative = inhibition": -34.2}
{"smiles": "Cc1ccc2nc(-c3ccc(NC(=O)COC(=O)c4cncc(Br)c4)cc3)sc2c1", "Potency": "17.8 µM (active)"}
{"smiles": "CCN1C(=O)CC(C(C)C)N(C2CCCC2)c2nc(Nc3ccc(C(=O)NC4CCN(C)CC4)cc3OC)ncc21", "note": "(centres undefined)", "activity, negative = inhibition": -34.5}
{"smiles": "CN1C(=O)N(CC(=O)Nc2cccc(S(=O)(=O)N(C)c3ccccc3)c2)C(=O)C12CCCCC2", "activity, negative = inhibition": -33.6}
{"smiles": "Nc1ccc(-c2ccc(N)cc2C(F)(F)F)c(C(F)(F)F)c1", "activity, negative = inhibition": -18.9}
{"smiles": "Cc1ccc(C(=O)COC(=O)c2cc(Cl)ccc2O)cc1[N+](=O)[O-]", "activity, negative = inhibition": -36.5}
{"smiles": "CC12C(=O)N(c3cccc(OC(=O)c4ccco4)c3)C(=O)C1C1c3ccccc3C2c2ccccc21", "note": "(centres undefined)", "activity, negative = inhibition": -42.3}
{"smiles": "O=C(O)c1ccc(N/N=C/c2cc(Br)cs2)cc1", "Potency": "11.2 µM (active)"}
{"smiles": "COc1ccccc1Nc1cc(C)nc2c(C)ccc([N+](=O)[O-])c12", "activity, negative = inhibition": -34.1}
{"smiles": "Clc1ccc(OCc2cc(-c3ccccc3)no2)c(Cl)c1", "Potency": "12.6 µM (active)"}
{"smiles": "O=C(NCCC1=CCCCC1)c1ccc(F)cc1", "Potency": "14.1 µM (active)"}
{"smiles": "CN(CCC#N)c1ccc(/C=C(\\C#N)c2ccccn2)cc1", "Potency": "14.1 µM (active)"}
{"smiles": "O=C(c1ccc2c(c1)N(Cc1ccccc1F)C(=O)c1ccccc1S2=O)N1CCN(c2ccccc2)CC1", "note": "(centres undefined)", "activity, negative = inhibition": -37.1}
{"smiles": "Brc1ccc(-c2cn3ccccc3n2)cc1", "Potency": "11.2 µM (active)"}
{"smiles": "Cc1ccc(-c2nc(CCNC(=O)c3ccco3)cs2)cc1", "activity, negative = inhibition": -36.4}
{"smiles": "CC(=O)NC12CC3CC(C1)CC(C(=O)Oc1ccc(N(C)S(=O)(=O)c4cc(C)ccc4C)cc1)(C3)C2", "activity, negative = inhibition": -36.6}
{"smiles": "CN1/C(=C\\C(=O)c2ccco2)C(C)(C)c2ccccc21", "activity, negative = inhibition": -42.8}
{"smiles": "O=C(O)c1ccnc(Cl)c1", "activity, negative = inhibition": -30.7}
{"smiles": "CCOC(=O)c1cc(C)n(CC2CCC(C(=O)Nc3ccc(OC)cc3)CC2)c1C", "note": "(centres undefined)", "activity, negative = inhibition": -31.8}
